Source: PubChem BioAssay (several laboratories)
Sampled rows, rich in hits. Any-hit rate of the full collection: about 4.3%.
Wnt act – Wnt/beta-catenin pathway activators, primary screen, cell-based, plate reader, single point. Wnt/beta-catenin reporter cell assay, activator. activation, % at 9.35 µM. 300,000 compounds, 1.2% hits. AID 743398, 2014; in the data active = activation above about 30%, passing the limit was not always enough; inconclusive = no clear call, values can overlap the other calls;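 note: 0% = neutral control wells and 100% = positive control wells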
HSF1 inh – HSF1 inhibitors in luciferase reporter cells, primary screen, cell-based, NIH3T3, luminescence. activity change, negative = inhibition, % at 7.5 µM (by protocol). 300,000 compounds, 0.77% hits. NIH3T3-HGL HSE-luciferase, MG132-induced, luminescence 8 h; active compounds read low;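 active = more than half of replicate wells show activity change below -50%, luminescence cut by over half; inconclusive = some wells, but at most half, below -50%; inactive = no replicate well below -50%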;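 note: luciferase reports HSF-1 transcriptional activity via heat shock element; 0% = median of DMSO wells and -100% = zero luminescence signal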
MITF TRPM1 HTS – activators of MITF-driven TRPM1 promoter reporter, primary screen, cell-based, SK-MEL-5, luciferase, single point; AID 588334, 2011; 300,000 compounds, 0.75% hits; SK-MEL-5 TRPM1-promoter luciferase, 24 h; % of positive control, neutral wells = 0; activation, % at 12.5 µM;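 active = mean activation of at least 80% with every replicate also reaching 80%; inconclusive = mean reaches 80% but some replicate falls short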;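 note: 0% = neutral control wells and 100% = parthenolide positive control wells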
HSF-1 act – HSF-1 activators, primary screen, NIH3T3-HGL cells, MG132 stress, luminescence, single point | activation, % at 9 µM | NIH3T3-HGL HSF-1 luciferase reporter, 8 h; 100% = twice DMSO control signal | 300,000 compounds, 1.7% hits | AID 504408, 2011;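 active = mean replicate activation of at least 50% with a set share of replicates each reaching 50%; inconclusive = only one of those two conditions met; inactive = mean below 50% and too few replicates reaching it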;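 note: 0% = median of the neutral control wells and 100% = twice that signal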
SMARCA2 activ – SMARCA2 (BRM) function activators, primary screen, cell-based, luminescence, high throughput. activation, % at 9.1 µM. 370,000 compounds, 1% hits. MG213 cells, MMTV-luciferase reporter, dexamethasone, overnight. AID 652017, 2013; in the data active = activation above about 7.8%;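 note: 0% = vehicle wells and 100% = reference activator wells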
esBAF inh – Bmi1 luciferase reporter increase in mESCs, primary screen, esBAF inhibitor project, mouse ES cells, Bmi1 luciferase knock-in, single point | 24 h; 100% = twice the neutral-well signal | reporter increase, % at 12.5 µM | 350,000 compounds, 2% hits; in the data active = activation above about 40%; inconclusive = no clear call, values can overlap the other calls;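 note: 0% = median of the plate's neutral control wells and 100% = double that signal; a rise in the Bmi1 reporter signal indicates esBAF inhibition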
Numbers without * were called inactive; ? = inconclusive; / = not tested or not shown.

SMILES	Wnt act	HSF1 inh	MITF TRPM1 HTS	HSF-1 act	SMARCA2 activ	esBAF inh
Cc1cc(N)n(-c2ccc(C(=O)O)cc2)n1	-1	-67*	8	-74	1	-7
C[C@@H]1CN([C@@H](C)CO)C(=O)c2cccc(NS(=O)(=O)c3ccccc3)c2O[C@@H]1CN(C)CC1CC1	/	/	/	/	/	0
CN=Cc1sc2ccccc2c1O	-1	-6	-11	-4	-2	6
Cn1cnc(S(=O)(=O)N[C@@H]2CC[C@@H](CC(=O)NCC3CCCCC3)O[C@H]2CO)c1	/	/	/	/	/	3
COc1ccc(C(=O)Nc2ccc3c(c2)C(=O)N(C)C[C@H](OC)[C@@H](C)CN(C(C)=O)[C@H](C)CO3)cc1	/	/	/	/	/	-2
COc1cc(C(=O)NNc2nc3cc4c(cc3s2)OCO4)cc(OC)c1OC	-3	26	/	62*	2	5
CCC(CC)C(=O)Nc1cccc(C(=O)Nc2ccc3c(c2)OCO3)c1	16	19	74	19	3	47*
Cc1csc(NC(=O)c2ccc3c(c2)OCO3)n1	24	16	31	15	5	2
Cc1ccc(C(=O)Nc2ccc3c(c2)OCO3)cc1Cl	46*	30	87*	6	3	39
CCCCc1c(C)nc2ccc(C(=O)OCC)cc2c1Cl	/	-10	9	-3	-1	/
Cc1ccc(C(=O)Nc2nc(C(C)(C)C)cs2)s1	/	16	68	20	1	66*
COc1ccccc1NC(=O)N(Cc1ccco1)Cc1cc2ccc(C)c(C)c2[nH]c1=O	/	79	-40	108*	-3	-2
C[C@@H]1CN([C@H](C)CO)C(=O)c2cc(NC(=O)c3ccccc3)ccc2O[C@@H](C)CCCCO[C@@H]1CN(C)C(=O)Nc1cccc2ccccc12	/	/	/	/	/	-6
CC(C)C(NC(=O)OCc1ccccc1)C(=O)O (stereo not given)	4	-6	6	-9	1	-10
CC(=O)Nc1sc(NC(=O)c2ccc(Cl)cc2)nc1-c1cccs1	/	1	7	-10	-2	/
CO[C@@H]1CN(C)C(=O)c2cc(NS(C)(=O)=O)ccc2OC[C@H](C)N(Cc2ccccn2)C[C@H]1C	/	/	/	/	/	-5
CCc1ccc(OCC(=O)NC2CCCCC2)c(Br)c1	27	29	101*	33	1	?
COc1ccccc1CCC(=O)OCC(=O)Nc1cccc(S(=O)(=O)N2CCOCC2)c1	-3	-63*	-8	-73	-3	-3
N#CCc1nc(CSc2nc3ccccc3s2)cs1	/	7	46	22	4	62*
Cc1ccc(-c2csc(NC(=O)c3c(C)noc3C)n2)cc1C	-4	/	44	/	-4	20
CCNC(=O)[C@@H]1[C@@H](CO)[C@@H]2Cn3c(ccc(-c4ccccc4F)c3=O)[C@H]1N2CC1CC1	/	/	/	/	/	0
Cc1c(C)c2ccc(OCC(=O)c3ccccc3)cc2oc1=O	26	19	94*	27	0	?
c1ccc(Sc2ncnc3c2oc2ccccc23)cc1	/	15	52	17	/	71*
O=C(NCCCc1ccccc1)c1cccc(NC(=O)c2ccccc2)c1	-1	/	4	/	-2	7
COc1cc(C2CC(c3cccs3)=NN2C(=O)CCl)ccc1OC(F)F (stereo not given)	14	-67*	-65	-72	-9	5
SMILES	Wnt act	HSF1 inh	MITF TRPM1 HTS	HSF-1 act	SMARCA2 activ	esBAF inh
O=C(C[C@@H]1CC[C@H](NC(=O)Nc2ccc(C(F)(F)F)cc2)[C@@H](CO)O1)NCc1cccc(F)c1	/	/	/	/	/	10
COC(=O)CSc1nc2cc(C)ccc2cc1C#N	80*	38	75	65*	6	31
O=C(/C=C/c1ccccc1)Nc1ccc(N2CCCCC2)cc1	0	4	33	22	1	62*
CC(C)CC#Cc1ccc2c(c1)O[C@@H](CN(C)Cc1ccncc1)[C@H](C)CN([C@H](C)CO)S2(=O)=O	/	/	/	/	/	-4
Cc1ccccc1NC(=O)C(=O)c1cn(C)c2ccccc12	2	10	41	17	3	56*
CC(C)c1nnc(NC(=O)c2nc(S(=O)(=O)Cc3ccccc3)ncc2Cl)s1	-13	-86*	-84	-87	-9	-38
COC(=O)c1c(NC(=O)c2nc3ccccc3s2)sc2c1CCN(C(C)=O)C2	/	/	34	/	/	1
Cn1c(CSc2ccccc2)c(C#N)c2ccccc21	/	29	76	90*	2	63*
COc1ccc(N(CC(=O)NCCC2=CCCCC2)S(=O)(=O)c2ccccc2)cc1OC	-2	1	-3	4	-5	-11
CCc1ccc(C(=O)/C=C/c2ccc([N+](=O)[O-])o2)cc1	/	124	0	155*	1	/
O=C(C#Cc1cccc([N+](=O)[O-])c1)c1ccccc1	/	61	-81	97*	/	-26
Cc1c(C(=O)Nc2ccccc2[N+](=O)[O-])csc1-c1ccccc1	-1	15	30	61*	2	/
O=C(CSc1nnc(Nc2ccccc2F)s1)Nc1cccc(S(=O)(=O)N2CCCCC2)c1	20	8	30	24	-2	43*
CCCNC(=O)C[C@@H]1CC[C@@H]2[C@H](COc3ccc(NC(=O)c4ccc(C(F)(F)F)cc4)cc3C(=O)N2C)O1	/	/	/	/	/	2
C[C@@H](C(=O)Nc1ccc2c(c1)OCCO2)n1c(=O)[nH]c2ccccc2c1=O	-9	-77*	-21	-81	-7	-42
CCOC(=O)c1c(C=O)c2ccccc2n1CC	-3	-5	-6	4	0	3
Cc1ccc(/C=[N+](\[O-])c2ccc(N(C)C)cc2)c2nsnc12	-1	-57*	-4	-61	3	/
O=C(C[C@@H]1CC[C@@H]2NC[C@H](O)COC[C@H]2O1)Nc1ccc(-c2ccccc2)cc1	/	/	/	/	/	1
CO[C@H]1CN(C)C(=O)c2cc(NS(=O)(=O)c3ccc(C)cc3)ccc2OC[C@H](C)N(C)C[C@@H]1C	/	/	/	/	/	-1
O=C(Cc1ccccc1)Nc1nnc(-c2cccc([N+](=O)[O-])c2)s1	-5	1	1	0	0	/
NC1=NC(=Nc2ccc(Cl)cc2)c2ccccc21	14	13	-12	33	1	/
Cc1ccccc1S(=O)(=O)NCC[C@H]1CC[C@H](NC(=O)Nc2cccc(Cl)c2)[C@@H](CO)O1	/	/	/	/	/	1
Cc1nc(C(=O)Nc2ccccc2)sc1C1(C)CC(c2cccnc2)=NO1 (stereo not given)	22	11	53	13	1	46*
CCC(=O)N1CCCCN2[C@@H](CO)[C@H](c3ccc(C#Cc4ccccc4F)cc3)[C@@H]2C1	/	/	/	/	/	1
Cc1ccc(C)n1-c1cccc(NC(=O)c2ccccc2)c1	/	4	-11	-7	-2	/
